Measured values reported in PubChem BioAssay AID488969 (Vanderbilt High Throughput Screening Facility, 2010).
Whole data set: some 110,000 compounds, median “z-score” near -0.1, cut for the highest 2% near 2. Shown is part of a subset that was picked to be rich in the highest values. The source made the active and inactive calls.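 How the source made its calls: active means z-score in the third read window above 3 or below -3; inactive means the rest.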

The compounds below were run against Metabotropic glutamate receptor 8 (Rattus norvegicus) (UniProt P70579) (assay: mGluR8 Gi/Go-coupled signaling modulation – cell-based, rat, thallium flux, HTS, primary screen (AID 488969)). Settings: HEK293 rat mGluR8, GIRK (G protein-gated inwardly rectifying potassium channel) thallium flux, FluoZin2; at 10 µM; stronger effect = higher value; submaximal glutamate (EC20) added with thallium.
Chain of Metabotropic glutamate receptor 8 (Rattus norvegicus) (P70579 whole entry, looked up): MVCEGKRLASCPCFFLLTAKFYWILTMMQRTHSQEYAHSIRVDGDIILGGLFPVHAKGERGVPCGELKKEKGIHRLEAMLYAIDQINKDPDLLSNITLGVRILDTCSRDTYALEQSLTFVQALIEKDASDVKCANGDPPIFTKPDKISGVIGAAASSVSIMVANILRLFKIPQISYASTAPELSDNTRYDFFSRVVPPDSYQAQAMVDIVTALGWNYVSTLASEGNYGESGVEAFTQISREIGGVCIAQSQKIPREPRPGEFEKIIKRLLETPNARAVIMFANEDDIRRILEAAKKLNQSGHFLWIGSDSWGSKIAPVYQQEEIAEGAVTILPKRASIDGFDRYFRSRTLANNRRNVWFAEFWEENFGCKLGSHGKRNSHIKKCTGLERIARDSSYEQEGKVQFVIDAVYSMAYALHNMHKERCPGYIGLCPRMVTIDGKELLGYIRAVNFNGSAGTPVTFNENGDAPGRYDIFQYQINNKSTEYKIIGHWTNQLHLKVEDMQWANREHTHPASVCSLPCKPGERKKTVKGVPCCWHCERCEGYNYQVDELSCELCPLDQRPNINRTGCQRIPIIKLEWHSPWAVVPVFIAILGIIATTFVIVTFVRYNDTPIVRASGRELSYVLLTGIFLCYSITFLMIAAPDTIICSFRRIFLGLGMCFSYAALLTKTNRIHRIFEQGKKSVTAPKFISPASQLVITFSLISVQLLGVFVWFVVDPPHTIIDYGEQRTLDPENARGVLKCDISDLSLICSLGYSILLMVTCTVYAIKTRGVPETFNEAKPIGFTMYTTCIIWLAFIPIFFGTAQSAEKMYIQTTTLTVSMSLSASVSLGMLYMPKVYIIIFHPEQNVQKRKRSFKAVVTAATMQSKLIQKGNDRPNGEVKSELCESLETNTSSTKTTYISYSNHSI

Compound	z-score
Cc1ccc(CN2C3=NCCCN3c3ccccc32)cc1	3.51 (active)
O=C(Cc1nc(=O)c2ccccc2s1)Nc1ccccc1	-0.368
O=C(c1ccc(OCC2CCCO2)cc1)N1CCN(c2ccccc2)CC1 (stereo unspecified)	-0.525
COC(=O)c1ccc2c(=O)n(Cc3ccco3)c(SCC(=O)Nc3ccc(C)c(Cl)c3)nc2c1	0.24
Cc1cccc(Oc2ccccc2NC(=O)c2cnccn2)c1	-0.109
CCN(CC)S(=O)(=O)c1ccc2nnn(OCC(=O)Nc3cccc(C#N)c3)c2c1	-0.793
CCOC(=O)Cc1csc(NC(=S)NC(=O)c2cccc([N+](=O)[O-])c2)n1	0.802
CC(C)(C)c1ccc(C(=O)NC(=S)Nc2nc3c(s2)CCCC3)cc1	1.95
CN(C)c1cccc(C(=O)OCC(=O)NCC2CCCO2)c1 (stereo unspecified)	-0.266
COc1ccc(O)c(/C=N/n2c(-c3ccco3)csc2=Nc2cccnc2)c1	0.368
Cn1nnc2cc(NC(=O)N3CCN(c4ccccn4)CC3)ccc21	0.387
O=S(=O)(c1ccc(Cl)cc1)N1CCN(C(=S)Nc2ccc(F)c(Cl)c2)CC1	0.862
Nc1nc(SCC(=O)N2CCCC2)[nH]c(=O)c1NC(=O)c1ccco1	0.975
CCN(CC)S(=O)(=O)c1csc(C(=O)NC2CCCCC2)c1	0.101
Cc1noc(C)c1COc1cccc(C(=O)OCC(=O)NC(=O)c2ccc(OC(F)F)cc2)c1	-0.262
CC(C)CNC(C(=O)Nc1ccc([N+](=O)[O-])cc1Br)c1ccccc1 (stereo unspecified)	-0.337
CC(C)NC(=S)NN(c1ccccc1)c1ccccc1	2.38
COC(=O)c1ccccc1NC(=S)NC(=O)c1ccccc1	13.1 (active)
C/C(=N\NC(=O)c1cccc(F)c1)c1ccc(Br)s1	7.29 (active)

Compound	z-score
CCC1(C)CC(c2csc(N)n2)CCO1 (stereo unspecified)	2.98
O=C(NC(=S)Nc1nc2c(s1)CCCC2)c1ccccc1	4.37 (active)
CCCCOC(=O)c1ccc(NC(=O)c2cc(Cl)ccc2OC)cc1	-0.0115
Cn1c(NC(=O)COc2ccccc2)cc(=O)n(C)c1=O	0.597
C/C=C/C=N/Nc1nc(-c2ccc([N+](=O)[O-])cc2)cs1	-0.273
Cc1cccc2cc(CN(Cc3ccc(F)cc3)C(=O)C(F)(F)F)c3nnnn3c12	-0.681
C=C(C)CNC(=S)N/N=C/c1ccc(N2CCOCC2)cc1	0.134
COc1ccc(CCNC(=O)CSc2nnc(CNC(=O)c3ccco3)o2)cc1OC	0.382
CC(Nc1ccc(Br)cc1)C(=O)N/N=C/c1ccccc1OCc1ccccc1 (stereo unspecified)	-0.283
O=C(CSCc1cnn(-c2ccccc2)c1-n1cccc1)NCc1ccc2c(c1)OCO2	0.533
Cc1ccc(-n2c(CSc3nc(C)cc(C)n3)nnc2SCC(=O)NCc2ccco2)cc1	8.78 (active)
Cc1ccc(C)c(N2CCN(C(=O)c3csc(C)c3C)CC2)c1	0.0161
Cc1cc(C)nc(NS(=O)(=O)c2ccc(NC(=O)CN3C(=O)c4ccccc4C3=O)cc2)n1	0.113
CCOc1c(Cl)cc(Cl)cc1CNCCNCCO	0.738
O=S(=O)(NCc1ccccc1)c1ccc(Cl)cc1	2.77
Cc1ccc(C2N(c3ccc(F)cc3)C(=O)C3CCCN32)cc1 (stereo unspecified)	0.214
Cc1ccc2oc(-c3cccc(NC(=O)Cc4cccs4)c3)nc2c1	0.0421
Cc1c(O)nc(SCC(=O)Nc2ccc3c4c(cccc24)CC3)n(-c2ccccc2)c1=O	-0.768
Cc1cc(Br)ccc1NC(=S)Nc1cccc([N+](=O)[O-])c1	0.848

Compound	z-score
O=S(=O)(NCCc1csc(-c2cccnc2)n1)c1ccc(Cl)s1	2.22
Cc1c(C#N)c2ncn(Cc3ccccn3)c(=O)c2n1-c1ccccc1	-0.89
CCC1CCCN1Cn1cnc2c([nH]c3ccc(OC)cc32)c1=O (stereo unspecified)	6.77 (active)
CCOC1CC(C)(C)NC(=S)N1 (stereo unspecified)	-0.234
O=C1COc2ccc(C(=O)c3ccccc3C(=O)NCc3ccco3)cc2N1	0.0372
O=C(N/N=C/c1ccc(OC(=O)c2ccccc2)cc1)c1ccc(CN2CCOCC2)cc1	0.54
O=C(NC1(C(F)(F)F)N=C2SCCN2C1=O)c1ccccc1 (stereo unspecified)	-0.628
CC(C)NC(=O)/C(=N\O)c1ccccc1	0.0549
O=c1cc(C(F)(F)F)oc2c1ccc1ccccc12	-0.211
CCOC(=O)c1cnc2ccc(OCC)cc2c1N1CCN(c2ccccc2OC)CC1	-0.8
O=C(CNC1CCCCCC1)Nc1ccccc1N1CCCCC1	-0.23
COc1cccc(N2CCN(c3c4c(nc5ncnn35)CCC4)CC2)c1	5.19 (active)
Cc1ccc(NC(=O)CSC(N)=O)cc1Cl	5.44 (active)
CCOC(=O)N1CCN(C(=O)c2ccc3c(=O)n(Cc4ccc(Cl)cc4)c(=S)[nH]c3c2)CC1	0.798
N=c1oc2ccc3ccccc3c2cc1-c1nc(-c2ccccc2)cs1	3.16 (active)
CC(/C=N/NC(=O)c1ccc(Br)cc1)=C\c1ccccc1	-1.26
O=C(O)CCc1ccc(-c2ccc(F)cc2)n1NC(=O)c1ccco1	0.168
O=C(CSc1c[nH]c2ccccc12)NCc1ccc2c(c1)OCO2	2.27
